Source: PubChem BioAssay (National Center for Advancing Translational Sciences (NCATS))
HT1080 IDH1KD tx – toxicity to HT-1080 IDH1 knockdown cells (counter line) | actives 2% (n = 360,000) | Potency, µM (titrated, usually from 46.1 µM), actives largely listed as cytotoxic | HT-1080 IDH1 knockdown viability, ATP luminescence, 48 h
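CellTiter-Glo luminescence after 48 h compound exposure at 37 degrees C of IDH1-knockdown HT-1080 cells in 5% FBS RPMI. %Activity scaled between DMSO wells and cell-free media wells, with curves fitted and assigned curve classes.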
DT40 TDP1 CPT – growth inhibition of DT40 Tdp1-/-;hTDP1 cells with camptothecin (screen for TDP1 inhibitors). chicken DT40 Tdp1-/-;hTDP1 cells + 20 nM CPT, ATP luminescence, 48 h. actives 12% (n = 420,000). Potency, µM (titrated, usually from 46.2 µM), usual class: inhibitors. AID 686979; also: nearly all actives have a fitted effect of over 55% in size
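Chicken DT40 Tdp1-/- cells complemented with human TDP1, 400 cells/well, exposed to compounds plus 20 nM camptothecin for at least 48 h at 37 C; viability read as ATP content by CellTiter-Glo luminescence.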
12-LOX inh – ALOX12 (human) lipoxygenase inhibition. P18054. AID 1671190. actives 1.1% (n = 580,000). Potency, µM (titrated, usually from 108 µM), actives largely listed as inhibitors. purified 12hLO, xylenol orange hydroperoxide absorbance
Target sequence (P18054 whole entry, looked up): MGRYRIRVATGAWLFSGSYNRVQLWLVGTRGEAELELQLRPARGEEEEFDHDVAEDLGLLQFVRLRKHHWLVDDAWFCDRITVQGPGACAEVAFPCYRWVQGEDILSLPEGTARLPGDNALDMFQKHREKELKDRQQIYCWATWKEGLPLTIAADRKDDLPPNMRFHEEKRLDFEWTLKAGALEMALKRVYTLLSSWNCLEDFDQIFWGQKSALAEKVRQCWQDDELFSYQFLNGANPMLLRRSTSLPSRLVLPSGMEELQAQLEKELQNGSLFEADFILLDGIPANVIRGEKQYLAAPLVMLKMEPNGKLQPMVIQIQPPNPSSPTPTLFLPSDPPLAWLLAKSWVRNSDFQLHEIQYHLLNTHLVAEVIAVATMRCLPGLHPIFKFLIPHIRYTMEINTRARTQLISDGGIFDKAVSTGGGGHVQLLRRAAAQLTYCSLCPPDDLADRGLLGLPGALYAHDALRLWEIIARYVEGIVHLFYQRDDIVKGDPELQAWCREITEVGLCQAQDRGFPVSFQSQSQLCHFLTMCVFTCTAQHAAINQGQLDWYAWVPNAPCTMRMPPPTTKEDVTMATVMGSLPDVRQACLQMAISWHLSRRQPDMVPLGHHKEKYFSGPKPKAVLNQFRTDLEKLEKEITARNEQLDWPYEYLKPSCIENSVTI
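Hydroperoxide product was detected by ferrous iron/xylenol orange as the 573 to 405 nm absorbance ratio. Arachidonic acid at 40 uM (final) was turned over for 30 min at room temperature by 150 nM human 12hLO, pH 7.0 Hepes buffer, after 15 min compound preincubation.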
DT40 TDP1 no CPT – qHTS for Inhibitors of human tyrosyl-DNA phosphodiesterase 1 (TDP1): qHTS in cells in absence of CPT; actives 15% (n = 420,000); AID 686978, 2013; DT40 Tdp1-/- hTDP1 cells, no CPT, ATP luminescence, 48 h; Potency, µM (series often up to 46.2 µM), hits mostly inhibitors; also: nearly all actives have a fitted effect of over 55% in size
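Camptothecin absent (DMSO only). Human TDP1-complemented DT40 knockout cells, 400 cells/well, 37 °C for minimum 48 hr; ATP measured via CellTiter-Glo, 30 min dark incubation, luminescence.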
IL1B secr inh – inhibitors of inflammasome signaling (IL-1 beta secretion). actives 4.7% (n = 360,000). activity change, % at 57.5 µM. THP-1 LPS/ATP IL-1B secretion, AlphaLISA, 16 h; hits give low values. AID 743279; in the data active = activity change below about -50%; inconclusive = mostly about -30% to -49%
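THP-1 cells pretreated 1 hr with compounds (up to 57.5 uM final), then stimulated with LPS (250 ng/mL final) plus ATP (1.25 mM final); secreted IL-1B measured by AlphaLISA after 16 hr, decreased signal indicating inhibition.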
HT1080NT lethal – kills 2HG-producing HT-1080-NT fibrosarcoma cells | HT-1080-NT fibrosarcoma viability, CellTiter-Glo ATP luminescence, 48 h | Potency, µM (top dose mostly 46.1 µM), usual class: cytotoxic | actives 1.6% (n = 360,000) | AID 686970;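 also: NT is the 2HG producing partner of a matched IDH1 knockdown line; nearly all actives have a fitted effect of over 55% in size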
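750 cells/well, RPMI + 5% FBS; 2 h settle, compound pin-transfer, 48 h at 37 degrees C. CellTiter-Glo 10 min RT, luminescence. Normalized to DMSO and media-only wells.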
A number is an active result; n = inactive; u = inconclusive; x = no result shown; [ ] = another dose, or the depositor's remark. Shown is part of a subset that was picked to be rich in hits. Unless noted, calls follow the shape of the dose curve; as a rule, active = well fitted curve in the direction sought with a large enough effect; inconclusive = small, poorly fitted or top-dose-only effect, or another doubt; inactive = no such curve, though single readings can be large; an effect the other way counts as inactive or inconclusive.

SMILES	HT1080 IDH1KD tx	DT40 TDP1 CPT	12-LOX inh	DT40 TDP1 no CPT	IL1B secr inh	HT1080NT lethal
Cc1ccccc1N1Cc2c(NCCc3ccccc3F)ncnc2N(C)CC1=O	x	x	n	x	x	x
CCOc1ccc(/C=C2\SC(=S)N(CC(=O)NCCCN3CCOCC3)C2=O)cc1	n	n	u	n	n	n
O=C(CCc1c[nH]c2ccccc12)NC1CCCc2c1[nH]c1ccc(F)cc21 (configuration not stated)	x	x	n	x	x	x
CC(=O)Nc1ccc(NC(=O)CSC2=C(C#N)C(c3ccccc3F)CC(=O)N2)cc1 (configuration not stated)	x	x	n	x	x	x
Cc1ccc(C)c2c(=O)cc(CNC(CCn3cncn3)c3ccccc3)[nH]c12 (configuration not stated)	x	x	n	x	x	x
COc1ccc(C2C(C#N)=C(N)N(c3cccnc3)C3=C2C(=O)CCC3)cc1Cn1cc([N+](=O)[O-])cn1 (configuration not stated)	n	n	n	n	n	u
C#Cc1ccc(NC(=O)C2(C)CCN2C(=O)C2(c3ccccc3)CCCC2)cc1 (configuration not stated)	u	23µM	n	16µM	u	u
CN(C)CCCN(C(=O)c1ccc(S(=O)(=O)N(C)C2CCCCC2)cc1)c1nc2ccc(Br)cc2s1	u	u	u	u	-83	u
S=C(NCc1ccccc1)N/N=C/c1cccc(Cl)c1	x	x	n	x	x	x
COc1cccc(-c2nnc(-c3ccco3)o2)c1	n	u	n	29µM	n	n
Cc1ccc(N2CCC(NS(=O)(=O)C3CC3)C2=O)cc1C (configuration not stated)	x	x	n	x	x	x
COCCCn1cn[nH]c1=S	n	u	n	15µM	n	n
Nc1cc(-n2cccc2)ccc1Cl	x	x	n	x	x	x
N#Cc1c(-c2ccccc2)nc(-c2ccccc2)nc1N1CCOCC1	n	n	n	u	u	n
O=C(O)c1ccc2c(c1)N(Cc1ccccc1)C(=O)c1ccccc1S2	n	n	n	n	n	n
Cc1ccc(C(=O)N2CCC(Cc3nc(-c4ccccc4)no3)CC2)cn1	x	x	n	x	x	x
Cc1cccc(N2CCN(C(=O)c3ccc4c(c3)N(C)C3CCCCCN3C4=O)CC2)c1 (configuration not stated)	x	x	n	x	x	x
CCN(CC)CCOc1nnc(-c2ccc(C)cc2)c2ccccc12	n	u	n	15µM	-57	n
Cc1ccc(-c2nc(CSCC(=O)NCCN3CCN(Cc4ccccc4)CC3)c(C)o2)cc1	n	u	n	21µM	n	n
NC(N)=Nc1nc(-c2ccccc2)c2cc(F)ccc2n1	21µM	21µM	n	12µM	-90	21µM
CCS(=O)(=O)c1ccc(C=NNc2nc3ccccc3o2)cc1	n	u	n	23µM	n	n
Clc1ccc(SCc2cccc3cccnc23)cc1	x	x	n	x	x	x
COCCN=c1scc(-c2cc(OC)c(OC)c(OC)c2)n1/N=C/c1c(C)[nH]c2ccccc12	u	u	n	18µM	u	u
COc1cc(C2C(C#N)=C(N)Oc3cc4c(cc32)OCO4)cc(OC)c1OC (configuration not stated)	0.0291µM	0.184µM	n	0.164µM	n	0.0366µM
Cn1c(=O)c2c(ncn2Cc2ccc(Cl)c(Cl)c2)n(C)c1=O	n	23.1µM	n	11.6µM	n	n
SMILES	HT1080 IDH1KD tx	DT40 TDP1 CPT	12-LOX inh	DT40 TDP1 no CPT	IL1B secr inh	HT1080NT lethal
CC(C)c1ccc(C(=O)NCc2ccnc3[nH]ccc23)cc1	x	x	n	x	x	x
COc1ccc(CN(C)C(=O)c2ccccc2Sc2ccccc2C#N)c(OC)c1	n	23µM	u	23µM	u	n
CCCc1nc(C(=O)NC(C)c2cnn(-c3ccccc3)c2C)cs1 (configuration not stated)	x	x	n	x	x	x
CCC(CO)N=C1CC(C)(C)CC(=O)/C1=C(/O)CCCN1C(=O)c2ccccc2C1=O (configuration not stated)	n	n	n	n	n	n
O=C(NCCc1nnc2n1CCCCC2)Nc1ccc(Cl)cc1	x	x	n	x	x	x
CN(C)S(=O)(=O)c1cccc(NC(=S)N/N=C/c2ccc(O)c(O)c2O)c1	n	u	u	16µM	n	n
CC(=O)c1ccc(NC(=O)c2cc3sccc3n2Cc2ccc(Cl)cc2)cc1	x	16µM	n	16µM	x	x
CCN(c1ccccc1)S(=O)(=O)c1cc2c3c(c1)CCN3C(=O)CC2	x	x	n	x	x	x
CCCCCCCCSC1=CC(=O)C(OC)=C(OC)C1=O	n	1.2µM	u	1µM	n	n
Cc1ccnc(NC(=O)COc2ccc3oc4c(c3c2)CCCC4)c1	n	u	n	12µM	n	n
Cc1cc(N2CCN(c3cccc(C(F)(F)F)c3)CC2)n2nc(-c3ccccc3C)nc2n1	x	18µM	n	16µM	x	x
COc1ccc(S(=O)(=O)/N=C2/C=CC(=O)C(C)=C2C)cc1	n	1.8µM	x	1.6µM	n	n
CC1CCCN(S(=O)(=O)c2ccc(NC(=O)CNC3CCCC3)cc2)C1 (configuration not stated)	n	u	n	u	u	n
O=C(NCc1ccc2c(c1)CCN2C(=O)c1ccncc1)c1cccc(Cl)c1	x	21µM	n	u	x	x
CCOC(=O)c1cnc2c(ccc3ccccc32)c1NCCN(C)C	n	u	n	u	-58.1	n
Cc1ccc2c(CSc3nnnn3-c3ccc(Cl)cc3)cc(=O)oc2c1	x	x	n	x	x	x
Cn1cc(CNC(=O)C[C@@H]2C[C@H]3O[C@H](CNC(=O)NC4CCC4)[C@@H](O)[C@H]3O2)cn1	x	x	n	x	x	x
O/N=C(\c1ccc(Cl)cc1)c1cc2ccccc2o1	u	18.4µM	u	18.4µM	n	n
Cc1ccc(SCC(=O)Nc2ccc3oc(-c4ccc(F)cc4)nc3c2)cc1	x	u	n	u	x	x
COc1ccc(OC)c(/C=C/C(=O)c2ccc3c(c2)OCCO3)c1	u	u	n	u	-101	u
